High-throughput results: PubChem BioAssay, several laboratories
UBC13 polyUb: human UBC13 polyubiquitination inhibition; UBC13 polyubiquitin chain formation, TR-FRET; hit rate 0.47% among 330,000; P61088; AID 485273; inhibition, % at 20 µM; in the data active = inhibition above about 45%, passing the limit was not always enough
Target sequence (P61088 whole entry, looked up): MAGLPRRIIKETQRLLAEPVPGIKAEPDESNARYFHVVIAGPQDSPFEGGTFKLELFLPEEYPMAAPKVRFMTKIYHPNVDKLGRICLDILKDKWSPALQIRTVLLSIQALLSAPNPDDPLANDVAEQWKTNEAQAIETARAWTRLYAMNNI
PREPL inh: human PREPL enzyme inhibition. Q4J6C6. recombinant PREPL, fluorescence polarization activity-based probe. inhibition, % at 5.96 µM. hit rate 0.68% among 320,000; in the data active = inhibition above about 43%
ATG4B inhibitor: ATG4B (human) cysteine protease inhibition | inhibition, % at 8.33 µM | ATG4B cleavage of LC3-PLA2, NBD-HPC fluorescence, 1 h | Q9Y4P1 | hit rate 0.51% among 340,000; in the data active = inhibition above about 40%
Target sequence (Q9Y4P1 whole entry, looked up): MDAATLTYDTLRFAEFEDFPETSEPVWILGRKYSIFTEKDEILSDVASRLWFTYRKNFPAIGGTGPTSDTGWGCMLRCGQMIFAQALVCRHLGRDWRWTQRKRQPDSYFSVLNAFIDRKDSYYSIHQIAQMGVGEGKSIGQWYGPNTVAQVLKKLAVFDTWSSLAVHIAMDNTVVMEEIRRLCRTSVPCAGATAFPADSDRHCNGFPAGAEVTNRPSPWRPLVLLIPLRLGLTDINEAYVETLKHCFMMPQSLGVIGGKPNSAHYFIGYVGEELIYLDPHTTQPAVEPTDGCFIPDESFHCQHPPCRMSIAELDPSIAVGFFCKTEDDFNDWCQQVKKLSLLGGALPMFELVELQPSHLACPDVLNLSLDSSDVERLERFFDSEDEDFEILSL
MEKK2mut PB1 HTS: signal of MEK5 binding to mutant human MEKK2 PB1 domain | hit rate 0.35% among 290,000 | AID 1530 | bead flow cytometry, Alexa488-MEK5 binding to MEKK2 mutant | percent response, % at 10 µM; in the data active = percent response above about 24%, passing the limit was not always enough
MEKK2wt PB1 HTS: raises or lowers MEK5 binding to wildtype human MEKK2 PB1 domain; Q9Y2U5; bead flow cytometry, Alexa488-MEK5 binding to MEKK2 WT; actives lie on both sides; binding response (% of control), % at 10 µM; hit rate 1.1% among 290,000; AID 1531; in the data active = binding response below about 67% or above about 130%
MEKK3 PB1 HTS: MEKK3-MEK5 PB1 interaction, increase or decrease. Q99759. bead-based flow cytometry, Alexa488-MEK5 binding to MEKK3; actives lie on both sides; 0 = blocked by unlabeled MEK5, 100 = vehicle. binding response (% of control), % at 10 µM. hit rate 1.4% among 290,000. AID 1529;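 active = binding response more than 3 SD above or below the average of its plate-row segment, actives on both sides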;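 also: Alexa488 bead fluorescence after subtracting the streptavidin-only scavenger bead signal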
MEKK2wt confirm: raises or lowers MEK5 binding to wildtype human MEKK2, retest; shares compounds with MEKK3 PB1 HTS; bead flow cytometry, Alexa488-MEK5 binding to MEKK2 WT; actives lie on both sides; binding response (% of control), % at 10 µM; hit rate 2.4% among 5,900; in the data active = binding response below about 16% or above about 210%; inactive = in between
MEKK2mut confirm: signal of MEK5 binding to mutant human MEKK2, retest | shares compounds with MEKK3 PB1 HTS | bead flow cytometry, Alexa488-MEK5 binding to MEKK2 mutant | percent response, % at 10 µM | hit rate 2% among 5,900 | AID 1893; in the data active = percent response mostly above about 71%, no sharp cut-off; inactive = mostly below about 38%;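 also: higher means compound restores mutant binding toward wildtype level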
MEKK3 confirm: confirmation of inhibitors of MEK5 binding to human MEKK3. shares compounds with MEKK3 PB1 HTS. bead flow cytometry, Alexa488-MEK5 binding to MEKK3; active compounds read low. binding response (% of control), % at 10 µM. hit rate 1.8% among 5,900;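 active = binding response below 72% of control, or above a set upper limit, though filed actives all read lower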;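 also: lower values mean stronger disruption of MEK5 binding to MEKK3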
Numbers stand for hits; – = inactive; · = no result given; [ ] = dose if it differs, or a comment. Hits are enriched below; roughly 3.1% of the tested compounds scored in any of these assays.

SMILES	UBC13 polyUb	PREPL inh	ATG4B inhibitor	MEKK2mut PB1 HTS	MEKK2wt PB1 HTS	MEKK3 PB1 HTS	MEKK2wt confirm	MEKK2mut confirm	MEKK3 confirm
Cc1ccc(C)c(N(CC(=O)NCc2ccc3c(c2)OCO3)C(=O)CCC(=O)Nc2ccccn2)c1	–	–	–	–	–	82[inhibitor]	–	–	–
COc1ccc(C2c3ccc4ccccc4c3Oc3ncn(CCO)c(=N)c32)cc1OC (stereo not given)	–	–	–	–	–	–	·	·	·
O=C(Nc1cccc(OC(=O)c2ccco2)c1)c1ccco1	–	–	–	–	-1.0[inhibitor]	0.0[inhibitor]	–	–	–
N#Cc1ccsc1NC(=O)CCN1C(=O)C2CCCCC2C1=O (stereo not given)	–	–	–	·	·	·	·	·	·
O=C(C[n+]1cccc(CNC(=O)c2ccc(OC(F)F)cc2)c1)Nc1cc(C(F)(F)F)ccc1Cl	–	–	–	–	144.0	–	–	–	–
O=C(OCC(=O)N1CCN(c2ccccc2)CC1)c1ccccc1NCCO	–	–	–	·	·	·	·	·	·
O=C(c1ccc(CS(=O)c2cccc(Cl)c2)o1)N1CCN(c2ccccn2)CC1 (stereo not given)	–	–	–	–	–	–	·	·	·
CSCC[C@H](NC(=O)[C@H](Cc1ccccc1)n1c(=O)[nH]c2ccccc2c1=O)C(=O)N[C@@H](Cc1ccccc1)C(=O)O	–	–	–	–	–	–	·	·	·
Cc1c(C(=O)OCC(=O)NCCN2C(=O)CSC2=O)cccc1[N+](=O)[O-]	–	–	–	·	·	·	·	·	·
C[C@H](CO)N1C[C@H](C)[C@@H](CN(C)C(=O)Nc2ccc(C(F)(F)F)cc2)Oc2ccc(NS(=O)(=O)c3cccs3)cc2C1=O	–	–	–	·	·	·	·	·	·
COCc1nnc(NC(=O)CCc2ccc(OC)cc2)s1	–	–	–	–	–	–	·	·	·
COC(=O)CCC(=O)OC1(C)C(=O)C=C2C=C(C3CC3)N(CCc3ccccn3)C=C2C1=O (stereo not given)	–	–	–	–	–	–	·	·	·
OC(CN1CCCCC1)Cn1c2ccccc2c2cc(Br)ccc21 (stereo not given)	–	–	–	35	161	–	–	–	–
CCCn1c(SC(C(=O)Nc2cccc(OC)c2)c2ccccc2)nc2ccccc2c1=O (stereo not given)	–	–	–	–	–	142	–	–	–
CC(C)(C)c1cc(C(=O)O)nn1-c1ccccc1	–	–	–	–	3.0[inhibitor]	2.0[inhibitor]	–	–	–
CCCCOc1ccccc1C(=O)NNC(=S)NC(=O)c1ccccc1[N+](=O)[O-]	–	–	–	–	–	–	·	·	·
CC1(C)Cc2cccc(OCC(=O)Nc3cccnc3)c2O1	–	–	–	–	–	130	–	–	–
O=C(NC12CC3CC(CC(C3)C1)C2)C1CC(=O)N(c2ccccc2)C1 (stereo not given)	–	–	–	25	–	–	–	–	–
COc1ccc(C2CC(c3cccs3)=NN2S(C)(=O)=O)cc1OC (stereo not given)	–	–	–	70	·	–	–	–	–
CCN1/C(=C/c2ccc3cc(C)cc(C)c3[n+]2CC)Sc2cc(C)ccc21	·	·	–	–	25	34[inhibitor]	–	–	54
O=C(/C=C/c1ccc(Cl)cc1Cl)N1CCN(c2ccc([N+](=O)[O-])c(N3CCOCC3)c2)CC1	–	–	–	–	–	–	·	·	·
c1ccc2c(c1)nc(Nc1ccc(N3CCCCC3)cc1)c1nncn12	–	–	–	–	-4.0	–	·	·	·
CCN(CC)CCNC(=O)c1ccc(NC(=O)c2cccc(S(=O)(=O)N3c4ccccc4CC3C)c2)cc1 (stereo not given)	–	–	–	37	174	–	–	–	–
COc1cc(/C=C(\C(=O)O)c2ccc(S(=O)(=O)N3CCCC3)s2)cc(OC)c1	–	·	–	·	·	·	·	·	·
Cn1c(CS(=O)Cc2c(Cl)cccc2Cl)nnc1SCc1ccc(Cl)cc1 (stereo not given)	–	–	–	–	–	34[inhibitor]	–	–	–
SMILES	UBC13 polyUb	PREPL inh	ATG4B inhibitor	MEKK2mut PB1 HTS	MEKK2wt PB1 HTS	MEKK3 PB1 HTS	MEKK2wt confirm	MEKK2mut confirm	MEKK3 confirm
CCN(CC(=O)Nc1c(F)cccc1F)C(=O)c1ccccn1	–	–	–	·	·	·	·	·	·
O=C(CCc1ccccc1)NC(c1cccs1)c1cc(Cl)c2cccnc2c1O (stereo not given)	·	·	–	–	–	–	·	·	·
COc1ccc(Cc2n[nH]c(=S)n2NC(=O)Nc2ccc(Cl)c(Cl)c2)cc1	–	–	–	–	–	–	·	·	·
COc1cc(OC)c2c(c1)C(=O)OC2	–	–	–	–	–	131	–	–	–
O=C(CCNC(=O)C1CCN(S(=O)(=O)c2ccccc2)CC1)NCc1cccc(C(F)(F)F)c1	–	–	–	–	–	–	·	·	·
CC[C@@H](C)[C@@H](C(=O)N1CCNCC1)n1cc(CCC(=O)O)nn1	–	–	–	–	–	–	·	·	·
CN(C)c1ccc(/C=N/NC(=O)c2ccco2)cc1	–	–	–	–	–	130	–	–	–
O=S(=O)(c1ccccc1)N1CCN(C(=S)Nc2ccc(F)cc2)CC1	–	–	–	–	–	134	–	–	–
Cc1ccc(C(=O)OCC(=O)NN2C(=O)NC3(CCC(C)CC3)C2=O)cc1 (stereo not given)	–	–	–	·	·	·	·	·	·
COc1ccc(CNCc2cccn2C)cc1	–	–	–	28	–	–	–	–	–
COc1ccc(CCNC(=O)CN2CCCc3ccccc32)cc1OC	–	–	–	–	–	–	·	·	·
CC1Cc2ccccc2N1C(=O)CN(C)CC(=O)Nc1ccc(F)cc1 (stereo not given)	–	–	–	·	·	·	·	·	·
N#C/C(=C/c1ccccc1[N+](=O)[O-])c1nc(C2CC2)cs1	–	–	–	–	–	–	·	·	·
Cc1ccc(NC(=O)C2C(=O)N(CCO)C3(C)CC2c2ccccc2O3)cc1 (stereo not given)	–	–	–	–	–	–	·	·	·
COc1cc(OC)cc(-c2c(C#Cc3ccsc3)c3cc(-c4cccc5[nH]cc(C=O)c45)ccc3n2C)c1	–	–	–	·	·	·	·	·	·
O=[N+]([O-])c1ccc(NN=Cc2cccc([N+](=O)[O-])c2)cc1	·	·	–	·	·	·	·	·	·
CCOc1ccc(-n2cc(C(=O)Nc3cccc(Cl)c3)c3cc(OC)c(OC)cc3c2=O)cc1	–	–	–	–	3.0[inhibitor]	2.0[inhibitor]	–	–	–
COC(=O)CCC(=O)OC1(C)C(=O)C=C2C=C3CCCN3C=C2C1=O (stereo not given)	–	–	–	–	–	–	·	·	·
O=C(N1CCOCC1)N1CCc2ccccc21	–	–	–	–	–	–	·	·	·
COC(=O)C(Cc1ccccc1)NC(=O)C12CC3CC(CC(C3)C1)C2 (stereo not given)	–	–	–	–	–	134	–	–	–
COc1ccccc1NS(=O)(=O)c1cc([N+](=O)[O-])ccc1N/N=C/c1sc(N2CCOCC2)nc1-c1ccccc1	·	–	–	205	–	–	–	–	–
